Reference: PubChem BioAssay AID1671192 (National Center for Advancing Translational Sciences (NCATS), 2021)
Results filed as inconclusive are left out. The source made the active and inactive calls. Calls come from the whole dose curve; as a rule, active = well fitted curve in the direction sought with a large enough effect; inconclusive = small, poorly fitted or top-dose-only effect, or another doubt; inactive = no such curve, though single readings can be large or run the other way.

biological target: Polyunsaturated fatty acid lipoxygenase ALOX15 (Homo sapiens) (UniProt P16050); assay: Counterscreen qHTS for inhibitors of human arachidonate 12S-lipoxygenase (ALOX12): ALOX15 Assay; settings: purified ALOX15 enzyme activity; series mostly up to 110 µM
Sequence (P16050 whole entry, looked up): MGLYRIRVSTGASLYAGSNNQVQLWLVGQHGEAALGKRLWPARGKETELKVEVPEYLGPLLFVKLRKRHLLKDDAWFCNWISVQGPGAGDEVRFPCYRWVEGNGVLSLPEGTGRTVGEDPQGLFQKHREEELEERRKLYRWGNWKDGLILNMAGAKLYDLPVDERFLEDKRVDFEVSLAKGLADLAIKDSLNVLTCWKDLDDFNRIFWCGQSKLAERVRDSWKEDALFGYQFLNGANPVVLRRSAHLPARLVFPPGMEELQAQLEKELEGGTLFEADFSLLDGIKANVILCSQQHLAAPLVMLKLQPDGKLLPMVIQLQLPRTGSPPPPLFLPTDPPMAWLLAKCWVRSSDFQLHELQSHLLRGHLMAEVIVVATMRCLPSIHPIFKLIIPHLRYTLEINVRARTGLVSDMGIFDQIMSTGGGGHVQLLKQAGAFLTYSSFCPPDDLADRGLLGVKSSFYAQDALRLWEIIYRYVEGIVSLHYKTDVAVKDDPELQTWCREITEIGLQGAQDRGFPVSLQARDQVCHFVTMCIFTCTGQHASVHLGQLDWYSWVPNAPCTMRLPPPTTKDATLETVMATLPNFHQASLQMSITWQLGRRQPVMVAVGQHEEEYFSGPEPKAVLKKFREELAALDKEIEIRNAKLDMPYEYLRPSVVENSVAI
Summary of the method: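 Purified human ALOX15 (15hLO-1) at 40 nM in 25 mM HEPES, 0.01% Triton X-100, pH 7.5, preincubated with compound 15 min at RT. Then 50 uM arachidonic acid for 30 min; hydroperoxide detected by Fe-xylenol orange as the 573/405 nm absorbance ratio.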

Compound	outcome
COc1ccccc1C(=O)N1CCn2c(nnc2C2CCNCC2)C1	inactive
CC(=O)N1CCCC2(CC(c3ccccn3)=NO2)C1 (stereo not given)	inactive
CN1CC(=O)N(C2CCNCC2)Cc2c(NCCN3CCOCC3)ncnc21	inactive
O=C(c1ccccc1)N1Cc2ccccc2CC2(CCN(CC3CCNC3)C2)C1 (stereo not given)	inactive
CSc1ccc(-c2ccccc2C=O)cc1	inactive
CC1CCCN1c1ncnc2c1CN(C1CCCNCC1)C(=O)CN2C (stereo not given)	inactive
NCc1ccc(-c2ccc(F)cc2)cc1	inactive
O=C1NCc2ccccc2CC12CCN(Cc1ccc(Cl)s1)C2 (stereo not given)	inactive
CN(C)CCC(=O)N1Cc2ccccc2CC2(CCCN(C)C2)C1 (stereo not given)	inactive
O=C1NCc2ccccc2CC12CCN(Cc1cc(O)cc(O)c1)CC2	inactive
CCN1CCCCC12Cc1ccccc1CN(S(=O)(=O)c1ccccc1)C2 (stereo not given)	inactive
COc1ccc(CN2CCCCC23Cc2ccccc2CNC3=O)c(OC)c1 (stereo not given)	inactive
COC(=O)CNC(=O)C1CCc2nnc(CNC(=O)c3cccnc3)n21 (stereo not given)	inactive
N#Cc1ccc(CN2CCn3c(nn(-c4cccc(Cl)c4)c3=O)C2)cc1	inactive
COCCNc1ncnc2c1CN(C1CCNCC1)C(=O)CN2C	inactive
CC(=O)NC1CC2(CCN(C(=O)Cc3cnc[nH]3)CC2)c2ccccc21 (stereo not given)	inactive
COc1ccc(CNc2ncnc3c2CN(C2CCCNC2)C(=O)CN3C)cc1 (stereo not given)	inactive
CN1CC(=O)N(C2CCCNC2)Cc2c(NCCO)ncnc21 (stereo not given)	inactive
O=C1NCc2ccccc2CC12CCN(Cc1cccc(F)c1F)C2 (stereo not given)	inactive
O=C1NCc2ccccc2CC12CCN(Cc1cnc3ccccc3c1)CC2	inactive
